Sampled rows, rich in hits. Any-hit rate of the full collection: about 1.2%.
BCLXL inh – inhibitors of human Bcl-xL; Q07817; GST-Bcl-xL / FITC-Bim BH3 peptide fluorescence polarization; inhibition, % at 10.9 µM; actives 0.7% (n = 320,000); AID 2129;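 active = inhibition above the mean of all tested compounds plus 3 SD, cutoff set per campaign, cut at about 30% in these data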;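 also: 0% = DMSO wells and 100% = unlabeled Bim-BH3 peptide competitor; inhibitors lower millipolarization by displacing the labeled peptide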
Target sequence (Q07817 whole entry, looked up): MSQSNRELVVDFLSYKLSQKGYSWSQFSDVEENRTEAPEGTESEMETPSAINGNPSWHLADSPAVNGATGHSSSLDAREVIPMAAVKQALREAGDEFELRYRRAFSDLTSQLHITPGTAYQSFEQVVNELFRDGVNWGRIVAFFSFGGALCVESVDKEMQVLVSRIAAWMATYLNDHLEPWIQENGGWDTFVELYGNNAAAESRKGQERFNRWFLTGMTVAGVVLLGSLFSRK
GLD-1 TGE inh – GLD-1-TGE RNA interaction inhibition (C. elegans) | AID 2280 | Q17339 | actives 0.44% (n = 320,000) | inhibition, % at 5.96 µM | purified GLD-1 + fluorescein TGE RNA, fluorescence polarization;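 active = percent inhibition above a per-plate cutoff, the plate mean of test compounds plus 3 SD, cut at about 30% in these data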;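 also: 0% = DMSO wells with GLD-1 and probe and 100% = wells lacking GLD-1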
Target sequence (Q17339 whole entry, looked up): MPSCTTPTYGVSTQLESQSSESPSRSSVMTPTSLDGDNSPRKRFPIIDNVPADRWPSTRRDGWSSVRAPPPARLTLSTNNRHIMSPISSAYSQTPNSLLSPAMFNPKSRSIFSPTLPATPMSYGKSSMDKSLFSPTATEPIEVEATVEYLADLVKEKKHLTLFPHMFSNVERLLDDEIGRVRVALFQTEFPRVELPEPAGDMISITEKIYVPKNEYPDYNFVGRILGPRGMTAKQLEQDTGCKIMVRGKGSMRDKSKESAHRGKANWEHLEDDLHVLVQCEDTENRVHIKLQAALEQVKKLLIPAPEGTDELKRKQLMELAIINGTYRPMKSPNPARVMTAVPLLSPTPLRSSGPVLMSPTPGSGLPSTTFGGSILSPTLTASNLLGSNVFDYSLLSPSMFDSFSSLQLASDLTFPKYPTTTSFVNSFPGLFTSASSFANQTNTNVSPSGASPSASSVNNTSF
Keap1 Nrf2 FP – Keap1-Nrf2 (human) interaction inhibition | Q14145 | Keap1 Kelch-Nrf2 peptide fluorescence polarization, 1536-well | inhibition, % at 9.4 µM | actives 0.15% (n = 340,000) | AID 504523; in the data active = inhibition above about 12%;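 also: human Keap1 Kelch domain with fluorescein labeled Nrf2 9mer peptide probe; 0% = neutral control wells and 100% = peptide positive control; higher means more block of Keap1 binding to Nrf2 peptide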
MEX-5 binding – C. elegans MEX-5 TCR-2 RNA binding activity. Q9XUB2. MEX-5/FITC-TCR2 RNA binding, fluorescence polarization; hits give low values. activity score (negative = inhibition of binding), % at 10 µM. actives 0.38% (n = 300,000). AID 1832;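 active = inhibition past about -25% in most replicates, and total fluorescence under double the plate's negative control median, limit read from the data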;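 also: 0% = DMSO and -100% = 5 µM competing unlabeled TCR2 RNA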
eLon inh – inhibitors of E. coli Lon protease; P0A9M0; purified E. coli Lon protease, fluorescence polarization; inhibition, % at 7.94 µM; actives 0.42% (n = 360,000); AID 602123; in the data active = inhibition above about 13%, passing the limit was not always enough;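 also: 0% = enzyme with probe and DMSO and 100% = no enzyme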
C-LANA FP – inhibitors of KSHV LANA C-terminal domain DNA binding; MBP-C-LANA/FAM-LBS DNA binding, fluorescence polarization; inhibition, % at 9 µM; actives 0.078% (n = 340,000); AID 504423;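 active = highest replicate inhibition at or above 60% at 9 µM, even if other replicates fall short; inactive = all replicates below 60% inhibition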;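 also: 0% = neutral control wells and 100% = 4 µM acridine orange control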
Active calls of the source: *; i = inactive; ? = inconclusive; · = not tested or not shown.

SMILES	BCLXL inh	GLD-1 TGE inh	Keap1 Nrf2 FP	MEX-5 binding	eLon inh	C-LANA FP
CN(CC(=O)Nc1ccccc1Cl)C(=O)CCc1nc2ccccc2c(=O)[nH]1	30.7*	24.9	2.1	-11.5	-13.9	0.4
O=C1NCCCC2c3cc(O)c4ccccc4c3OC12N1CCCCC1 (stereo not given)	52.1*	26.9	·	·	·	·
O=C(NC(=S)Nc1cccc([N+](=O)[O-])c1)c1ccccc1	10.6	4.0	-1.1	3.2	2.8	-0.2
Cc1ccccc1C(=O)N=c1ccn(-c2nc3ccccc3nc2NS(=O)(=O)c2ccc(F)cc2)cc1	34.2*	5.1	-12.8	?	2.8	6.3
CCCCCCC1/C(=N\NC(=O)c2ccccc2)CCC1C(=O)OC (stereo not given)	-0.9	-1.6	-6.8	-1.2	1.2	1.1
Cn1c(-c2ccsc2)c(-c2cccs2)c2cc(Br)ccc21	2.0	1.1	-4.2	·	-5.5	0.0
Cn1cc(C=O)c2cc(F)ccc21	2.4	1.9	-4.0	-0.1	3.5	-0.1
CCN(CC)CCCOc1ccc(Cl)c(Cl)c1	36.0*	-0.9	-7.0	-1.6	-9.8	0.6
Cc1cccn2c(=O)c3cc(C(=O)NC4CCCC4)c(=N)n(CCc4ccccc4)c3nc12	4.5	-7.4	-4.2	-38.7*	7.8	1.5
CC1CCCCN1C(=O)CN1C(=O)c2ccccc2S1(=O)=O (stereo not given)	4.0	5.0	4.0	-0.7	-6.9	0.4
COC(=O)CCC(=O)OC1(C)C(=O)C2=CN(c3ccc(OC)cc3)C(c3ccc(OC)cc3)=CC2=C(Br)C1=O (stereo not given)	18.6	12.7	-1.2	-6.2	-4.4	2.0
Cc1[nH]nc2c1C1(CCOCC1)C(C#N)=C(N)O2	4.4	14.2	-4.6	-4.6	-1.1	-0.8
Cc1ccc(C)n1-c1cccc(N)c1	36.0*	-10.9	·	-3.7	·	·
CC1CCN(C(=O)CSc2nnc3c(n2)[nH]c2ccccc23)CC1	6.9	3.5	1.0	-1.8	1.5	-0.9
CC(=O)N1c2ccc(Cl)cc2C2OCCC2C1c1ccco1 (stereo not given)	1.1	-0.6	-5.3	-1.2	-1.4	0.3
CCOC(=O)C(C)N1C(=O)S/C(=C\c2ccc(-c3ccccc3C(=O)O)o2)C1=O (stereo not given)	30.5*	-2.9	-0.7	-7.5	-18.9	36.5
CCOC(=O)[C@H]1[C@H]2COc3ccccc3[C@@H]2N2C(=O)CN(Cc3ccc(C)cc3)C(=O)[C@@]12C	·	91.4*	7.9	·	-14.1	60.6*
c1ccc(-c2nnc(-c3ccccn3)nn2)nc1	0.4	-2.6	-6.8	-41.6*	0.3	-0.5
CCOc1ccccc1/C=N/NC(=O)c1cc(C(C)C)[nH]n1	-2.5	-0.8	-5.9	0.2	-7.3	-0.3
CN1CCN(C2=C(Cl)C(=O)N(CCc3ccccc3)C2=O)CC1	51.0*	30.2	-0.3	-1.3	4.7	3.7
Oc1ccc(/C=N/NC(=S)Nc2cccnc2)cc1O	13.8	-1.2	-1.6	-45.5*	6.8	5.1
N#C/C(=C\c1cccnc1)C(=O)Nc1ccccc1	30.7*	28.6	-0.7	·	-0.5	5.9
O=C(C(Cl)c1ccccc1)N1CCOCC1 (stereo not given)	1.7	5.8	1.1	3.1	5.7	0.4
O=C1CC(C(=O)N2CCN(c3ccccn3)CC2)CN1Cc1ccccc1Cl (stereo not given)	5.6	6.3	-3.3	1.1	-0.2	-0.9
Nc1ccc(NC(=O)c2ccccc2)c2c1C(=O)c1ccccc1C2=O	7.7	7.6	-4.4	-1.6	3.4	-0.8
SMILES	BCLXL inh	GLD-1 TGE inh	Keap1 Nrf2 FP	MEX-5 binding	eLon inh	C-LANA FP
CCCCNC(=S)N(C)/N=C/c1sc(N2CCCCC2)nc1-c1cccs1	39.1*	13.4	·	-12.7	·	·
COC(=O)C1=C(C)NC2=C(C(=O)CCC2)C1c1ccsc1 (stereo not given)	·	·	·	-3.3	·	·
O=c1c(/C=C(\O)c2ccccc2)nc2ccccc2n1-c1ccccc1	-48.7	-67.5	1.4	-52.8*	i	25.1
CC1=CC(C)(C)Nc2ccc(OC(=O)CN3C(=O)c4cccc5cccc(c45)C3=O)cc21	36.0*	28.1	0.5	-1.4	10.2	2.6
CN(CCOc1ccc(Cl)c(Cl)c1)Cc1ccccc1	5.9	5.9	-2.6	0.1	-6.7	0.6
Oc1c(C=Nc2ccccc2)sc(=S)n1Cc1ccccc1	-25.3	-18.5	2.2	-43.5*	-24.3	1.7
CC(=O)c1ccc(S(=O)(=O)NCC(=O)Nc2nc3ccccc3[nH]2)cc1	14.6	0.9	-3.2	·	-15.5	1.0
CC(=O)c1ccc2noc(-c3ccc(Cl)cc3)c2c1	3.2	6.6	1.0	0.6	-4.9	1.4
COC1CCN(C(=O)CC2C(=O)NCCN2CC(C)(C)C)CC1 (stereo not given)	44.6*	28.2	7.8	-0.9	2.6	0.5
CN(CC(=O)NCc1ccccn1)S(=O)(=O)c1ccc(Br)cc1	0.4	1.8	-1.3	-25.9*	-3.5	-0.4
CCCC(C(=O)NC1CCCCC1)N(Cc1ccco1)C(=O)CNS(=O)(=O)c1ccccc1 (stereo not given)	2.2	3.0	0.3	-0.7	1.1	-2.2
COc1ccccc1CNC(=O)c1ccc(S(=O)(=O)N(C)c2ccccc2)cc1	·	·	-1.8	·	1.5	-0.4
CCCCN(C)C(=O)c1cccc(OC2CCN(CC(C)(C)C)CC2)c1	3.0	-2.6	-1.1	-31.3*	1.1	1.3
Cc1ccc(S(=O)(=O)NC(=O)C2(C)CCN2C(=O)COc2ccc(Cl)cc2)nc1 (stereo not given)	·	·	·	·	-5.0	·
NC(=S)N=Nc1c(O)[nH]c2ccc(F)cc12	9.0	2.6	-6.8	-0.8	0.1	0.1
FC(F)Oc1ccc(NC(=S)NCc2ccccc2)cc1	10.9	2.3	0.1	0.3	-1.6	-2.5
O=[N+]([O-])c1ccc(N=Nc2ncc[nH]2)cc1	·	·	-2.8	-32.2*	-20.2	-2.1
O=C(Nc1nccs1)c1cccc(N2C(=O)c3cccc4c([N+](=O)[O-])ccc(c34)C2=O)c1	42.9*	69.3*	-6.9	-4.2	10.4	-0.4
C[C@@H]1CN([C@H](C)CO)C(=O)CCCn2nncc2CO[C@H]1CN(C)S(=O)(=O)c1cccc(C#N)c1	·	·	·	·	-7.0	·
O=[N+]([O-])c1ccc(/C=C/C2=NN(c3ccccc3)C(c3ccco3)C2)cc1 (stereo not given)	67.1*	-20.5	-22.0	·	-149.2	-0.9
COc1ccccc1C(c1c(O)nc(SC)[nH]c1=O)c1c(O)nc(SC)[nH]c1=O	7.3	4.8	3.0	1.2	16.8	-0.6
Cn1cc(/C=C/c2cc[n+](C)cc2)c2cc(Cl)ccc21	14.9	51.8*	-142.4	?	-286.9	-12.3

Screening results (PubChem BioAssay)
